Experimental data taken from PubChem BioAssay (NCATS).
Where “and” joins values, the source holds several entries; their conditions need not be identical. Identical values can stand only once. Results filed as inconclusive are left out. Entries that show only a call come without a potency. Values without a mark were called inactive. Calls of active or inactive are those of the source. The call rests on the fitted dose curve; in most records, active means well fitted curve in the direction sought with a large enough effect; inconclusive means small, poorly fitted or top-dose-only effect, or another doubt; inactive means no such curve, though single readings can be large; an effect the other way counts as inactive or inconclusive.

Assays:
[1] = biological target: Cellular tumor antigen p53 (Homo sapiens) (UniProt P04637); assay: Primary qHTS for small molecule compounds that upregulate eGFP-tagged delta133p53alpha (in N-terminal) cells. (AID 2060322); conditions: NCI-H358 eGFP-delta133p53alpha fluorescence, 24 h; activation: active compounds read high; further: nearly all actives have a fitted effect of over 75% in size; further: potency means the concentration at half of the fitted maximal effect;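 on activation: cells pre-induced with doxycycline then dosed without doxycycline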
Sequence of Cellular tumor antigen p53 (Homo sapiens) (P04637 whole entry, looked up): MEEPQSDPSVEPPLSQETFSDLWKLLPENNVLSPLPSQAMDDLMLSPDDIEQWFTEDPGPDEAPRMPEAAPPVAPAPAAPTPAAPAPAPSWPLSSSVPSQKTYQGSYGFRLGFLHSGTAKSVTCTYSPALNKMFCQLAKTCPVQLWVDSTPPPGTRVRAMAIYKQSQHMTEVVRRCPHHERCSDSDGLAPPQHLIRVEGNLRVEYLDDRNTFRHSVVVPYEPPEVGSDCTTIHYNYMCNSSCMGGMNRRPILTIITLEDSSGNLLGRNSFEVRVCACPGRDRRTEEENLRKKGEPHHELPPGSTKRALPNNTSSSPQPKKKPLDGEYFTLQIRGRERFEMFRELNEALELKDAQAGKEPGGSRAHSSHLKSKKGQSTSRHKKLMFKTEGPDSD
Method in brief: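 NCI-H358 cells pre-induced 24 h with 10 ng/ml doxycycline for eGFP-delta133p53alpha, plated dox-free and exposed 24 h at 37C to titrated compounds. Fixed, Hoechst-stained; gated GFP peak intensity by laser scanning cytometry, normalized to DMSO (0%) and 57.5 uM 5-azacytidine (100%).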

[2] = biological target: Aldehyde dehydrogenase, mitochondrial (Homo sapiens) (UniProt P05091); assay: qHTS for Inhibitors of the Aldehyde Dehydrogenase Family (ALDH2) Primary screen (AID 2061308); conditions: ALDH2 enzyme inhibition qHTS, 1536-well; series mostly up to 56 µM; further: nearly all actives have a fitted effect of over 55% in size
[3] = biological target: Retinaldehyde dehydrogenase 3 (Homo sapiens) (UniProt P47895); assay: qHTS for Inhibitors of the Aldehyde Dehydrogenase Family (ALDH1A3) Primary screen (AID 2061315); conditions: ALDH inhibition qHTS; series mostly up to 56 µM

Row | Compound | activation [1] | Potency [2] | Potency [3] | Potency [1]
1 | O=C1Nc2ccccc2C(O)(c2ccccc2)C1O (stereo not given) | 0.763% | inactive | inactive | –
2 | CC1CCC2C(=CCC(O)C2(C)C)C1(C)Cc1c(O)cc(CO)c(C=O)c1O (stereo not given) | 9.92% | inactive | inactive | –
3 | CC(=O)OCC(=O)O[C@@H]1[C@H]2[C@@H](OC(=O)c3ccccc3)[C@@H](C)C[C@]2(O)[C@H](OC(C)=O)C2(C)[C@H]3CC(C)(C)C(=O)[C@@H]3CC1(OC(C)=O)[C@@H]2OC(C)=O (stereo not given in full) | -11.6% | inactive | inactive | –
4 | C=C(C(=O)O)[C@@H]1CC[C@H](C)[C@@H]2CC(=O)C(C)=C2C1 | -8.04% | inactive | inactive | –
5 | C[C@@H]1CC[C@]2(C(=O)O[C@@H]3O[C@H](CO[C@@H]4O[C@H](CO)[C@@H](O)[C@H](O)[C@H]4O)[C@@H](O)[C@H](O)[C@H]3O)CC[C@]3(C)C(=CCC4[C@@]5(C)CC[C@H](O)[C@](C)(C(=O)O)C5CC[C@]43C)[C@@H]2[C@]1(C)O (stereo not given in full) | -6.11% | inactive | inactive | –
6 | CC(C)=CCC/C(C)=C/CCC1(C)Oc2c(c(O)cc3c2CN(C(CCC(=O)O)C(=O)O)C3=O)CC1O (stereo not given) | -13.7% | inactive | inactive | –
7 | CCCCS(=O)(=O)Nc1ncnc(OCCOc2ncc(Br)cn2)c1-c1ccc(Br)cc1 | -20.3% | inactive | inactive | –
8 | CC(=O)O[C@@H]1[C@@H](OC(=O)/C=C/c2ccccc2)[C@H](C)O[C@@H](O[C@H]2[C@@H]3C=CO[C@@H](O[C@@H]4O[C@H](CO)[C@@H](O)[C@H](O)[C@H]4O)[C@@H]3[C@@]3(CO)O[C@@H]23)[C@@H]1OC(C)=O | -3.82% | inactive | inactive | –
9 | Cc1ncc([N+](=O)[O-])n1CC(O)CN1CCOCC1 (stereo not given) | -11% | inactive | inactive | –
10 | COc1cc(-c2nc(N[C@H](CO)Cc3ccccc3)ccc2C(=O)NCCOc2ccccc2)cc(OC)c1OC | -11.9% | inactive | inactive | –
11 | COc1c(O)cc2c(c1O)[C@@H]1O[C@H](CO)[C@@H](O)[C@H](O)[C@H]1OC2=O | 18% and -2.68% | inactive | inactive | –
12 | CCCC(=O)NCCc1csc(-c2ccc(Cl)cc2)n1 | 1% | inactive | inactive | –
13 | C/C=C/c1cc(OC)c2c(c1)[C@@H](C)[C@@H](c1ccc(O)c(OC)c1)O2 | -16% | inactive | inactive | –
14 | COc1ccc(CC(=O)NCc2ccccc2-c2ccccc2C(=O)NCCc2cccnc2)cc1 | 0.955% | inactive | inactive | –
15 | O=C(O)Cc1ccccc1Oc1ccc(Cl)cc1Cl | -3.35% | inactive | inactive | –
16 | CC(=O)C1=CCC2C3CCC4CC(O[C@@H]5O[C@H](CO)[C@@H](O[C@@H]6O[C@@H](C)[C@H](O)[C@@H](O)[C@H]6O)[C@H](O)[C@H]5O[C@@H]5O[C@H](CO)[C@@H](O)[C@H](O)[C@H]5O)CCC4(C)C3CCC12C (stereo not given in full) | -10.7% | inactive | inactive | –
17 | CCOC(=O)N1CCC(N2CCC[C@@H](NC(=O)c3ccccc3C)C2)CC1 | -2.86% | inactive | inactive | –
18 | Cc1c(C(=O)NCCCO)cnn1-c1nc(-c2cccc(C(F)(F)F)c2)cs1 | – | inactive | inactive | 9.53 µM (active)
19 | CCc1cc(CC[C@]2(C3CCCC3)CC(O)=C(Cc3nc4nc(C)cc(C)n4n3)C(=O)O2)cc(CC)n1 | -29.5% | inactive | inactive | –
20 | C=C1C(=O)O[C@@H]2C3=C(C)CCC[C@]3(C)CC[C@@]12O | – | inactive | inactive | 16.9 µM (active)
21 | C=C1CCC2C(C)(C)CC(=O)CC2(C)C1CCC(C)CCOC(C)=O (stereo not given) | -5.34% | inactive | inactive | –
22 | C/C(=C\CCC(C)C1=CCC2(C)OC3=C(CC12)C(=O)C(O)CC3)CO (stereo not given) | 25.2% | inactive | inactive | –
23 | OC[C@H]1O[C@@H](Oc2cc(O)c3c(c2)O[C@@H](c2ccc(O)cc2)[C@H](O)C3)[C@H](O)[C@@H](O)[C@@H]1O | 4.46% | inactive | inactive | –
24 | C=C1C(=O)O[C@@H]2/C=C(\C)C(=O)/C=C/[C@](C)(O)C[C@@H](OC(=O)C(C)C)[C@@H]12 | – | inactive | inactive | 2.95 µM (active)
25 | CC(=O)c1ccc(OCC(=O)N2CCCCC2)cc1 | -3% | inactive | inactive | –
